The text below walks through data of PubChem BioAssay AID686979 (National Center for Advancing Translational Sciences (NCATS), 2013).

The whole screen tested about 420,000 compounds, of which about 50,000 (12%) were called active. Not shown: some 26% with an inconclusive outcome. The call rests on the fitted dose curve; in most records, active means well fitted inhibition curve with a large enough effect; inconclusive means small, poorly fitted or top-dose-only effect; inactive means flat fitted curve, though single readings scatter. The list comes from a sample in which actives are over-represented; it also holds similar structures and randomly drawn compounds. Entries that show only a call come without a potency.
Potency means the concentration at half of the fitted maximal effect.

This experiment can be described thus: qHTS for Inhibitors of human tyrosyl-DNA phosphodiesterase 1 (TDP1): qHTS in cells in presence of CPT. Further: nearly all actives have a fitted effect of over 55% in size. Particulars: chicken DT40 Tdp1-/-;hTDP1 cells + 20 nM CPT, ATP luminescence, 48 h; series mostly up to 46.2 µM. A digest of the protocol: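 Cell growth measured by CellTiter-Glo luminescence after a minimum 48 h, 37 C compound exposure with 20 nM CPT in Tdp1-knockout DT40 cells stably expressing hTDP1, seeded 400/well; qHTS titration format.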
For the compound `Cc1noc(C)c1NC(=O)Nc1ccc2c(c1)C(=O)N([C@H](C)CO)C[C@H](C)[C@@H](CN(C)C(=O)Nc1ccc(C(F)(F)F)cc1)O2`, the Potency result was “inactive”.

As to `COCCn1c(SCC(=O)Nc2ccccc2F)nc2c(c1=O)SCC2`, the Potency result is “inactive”.

For `Cc1cc(C)cc(NC(=O)CCCc2nc(-c3ccccc3Cl)no2)c1`, the Potency entry was “inactive”.

As for `O=C(COC(=O)c1cccc(Cl)c1)NC(=O)NCc1ccccc1`, the Potency entry is “inactive”.

Turning to `Nc1nc(NC(=O)/C=C/c2ccc(F)cc2)nn1-c1ccccc1`, the Potency result is “inactive”.

For the compound `COc1ccc(C(=O)Nc2ccc(CN3CCOCC3)cc2)cc1`, the Potency result is “inactive”.

As for `Nc1cc(N)nc(SCc2ccc(Cl)cc2)n1`, the Potency result is “inactive”.

Consider `CC1(C(=O)NCc2ccco2)Cc2c(-c3ccc4c(c3)OCO4)ccnc2O1` (configuration not stated), for which the Potency is 0.82 µM (active).

With `CC1CN(C(=O)CCC(=O)NC2CCN(Cc3ccccc3)CC2)c2ccccc2O1` (configuration not stated), the Potency is 23.1 µM (active).

Regarding `CC(CCc1ccccc1)NC(=O)c1ccc(Br)o1` (configuration not stated), the Potency result is “inactive”.

For the compound `O=C(CCc1ccc(S(=O)(=O)NC2CCCCC2)cc1)NCc1ccccc1`, the Potency entry was “inactive”.

Regarding `COc1ccc(NC(=O)c2ccc3oc(=O)c(S(=O)(=O)c4ccc(F)cc4)cc3c2)c(OC)c1`, the Potency result was “inactive”.

As to `CCN1C(=O)c2cccc3c(N)ccc1c23`, the Potency was 11.6 µM (active).

`N#Cc1cccc(NC(=O)CCC2CCCC2)c1`: the Potency entry was “inactive”.

Take `Cc1cc(C)c(C#N)c(Nc2cccc(Br)c2)n1`: the Potency result is “inactive”.

`COc1cccc2[nH]c(C(=O)NCCc3ccccc3)cc12`: the Potency result was “inactive”.

Take `CCC(C)N(C(=O)Cn1nc(C)c([N+](=O)[O-])c1C)C1CCS(=O)(=O)C1` (configuration not stated): the Potency entry is “inactive”.

As for `O=C(CNC(=O)c1cccnc1)N/N=C/c1cc(Br)c(O)c(Br)c1`, the Potency entry is “inactive”.

Regarding `O=C(OCCN=C1NS(=O)(=O)c2ccccc21)c1cccc([N+](=O)[O-])c1`, the Potency entry was “inactive”.

Take `CSc1ccc(CNC(=O)C2(C)CCCN2C)cc1` (configuration not stated): the Potency result is “inactive”.

Turning to `CCOC(=O)c1sc2nc(C)[nH]c(=O)c2c1C`, the Potency result was “inactive”.

For the compound `C#CC(C)(C)NC(=O)CSc1nc2c(c(=O)n(C)c(=O)n2C)n1CCCC`, the Potency result was “inactive”.

On to `CCC1Oc2ccccc2N(CC(=O)NCCCN2CCN(CC)CC2)C1=O` (configuration not stated), for which the Potency result is “inactive”.

With `COc1ccc(CCN2C(=O)CC(N3CCC(C(N)=O)CC3)C2=O)cc1OC` (configuration not stated), the Potency is 25.9 µM (active).

`Clc1ccc(Cn2ncc3c(NCc4cccnc4)ncnc32)cc1`: the Potency was 20.6 µM (active).

As for `CCOCCOCCC(C(=O)O)P(=O)(c1ccccc1)c1ccccc1` (configuration not stated), the Potency entry was “inactive”.

For the compound `O=C1COc2ccc(S(=O)(=O)Nc3ccc(OC(F)(F)F)cc3)cc2N1`, the Potency result is “inactive”.

Turning to `O=C(CSc1nnc(-c2ccco2)n1Cc1ccccc1)NC(=O)NCc1ccco1`, the Potency entry is “inactive”.

As for `Cc1ccc(C(=O)N/C(=C\c2cn(S(=O)(=O)N(C)C)c3ccccc23)C(=O)N2CCCC2)cc1`, the Potency entry was “inactive”.

In the case of `Cn1cc(CN2CCCC(CO)C2)c(-c2ccc(Oc3ccccc3)cc2)n1` (configuration not stated), the Potency result is “inactive”.

As for `CCOc1cccc2cc(C(=O)OCC(=O)Nc3c(C)cccc3CC)c(=O)oc12`, the Potency result was “inactive”.

In the case of `COc1cc(/C=N/NC(=O)CNC(=O)c2ccncc2)ccc1OC(C)=O`, the Potency entry was “inactive”.

Take `CCOC(=O)C1(Cc2cccc(OC)c2)CCN(C(C)CC(C)(C)O)CC1` (configuration not stated): the Potency result was “inactive”.

As to `O=C(Nc1ccccc1N1CCCCC1)c1ccc2nccnc2c1`, the Potency was 20.6 µM (active).

Consider `Cc1ccc(S(=O)(=O)N2[C@@H](c3cccc4ccccc34)C(C(=O)O)=C[C@H]2C(C)(C)C)cc1`, for which the Potency entry was “inactive”.

For `Cc1ccc(F)cc1NC(=O)c1cccc(N(C)C)c1`, the Potency entry is “inactive”.

Take `Cc1cc(F)ccc1NS(=O)(=O)c1ccc(-n2cccn2)cc1`: the Potency is 14.6 µM (active).

As to `COc1ccc(-n2ncc3c2CC(C)(C)CC3NC(=O)CCc2c(C)noc2C)cc1` (configuration not stated), the Potency entry was “inactive”.

Take `NC(=O)COc1ccccc1C(=O)NC12CC3CC(CC(C3)C1)C2`: the Potency result was “inactive”.

Consider `CC(C)C(=O)N1CC(=O)Nc2ccc(F)cc2C1c1ccc(F)cc1` (configuration not stated), for which the Potency entry was “inactive”.

For the compound `O=C(N/N=C/c1c(Cl)[nH]c2ccccc12)c1sc2ccccc2c1Cl`, the Potency was 23.1 µM (active).

With `COCC1CCCCN1C(=O)c1cc(COc2ccc(C)c(C)c2)on1` (configuration not stated), the Potency was 20.6 µM (active).

On to `O=C(NCc1cccnc1)C12CC3CC(CC(C3)C1)C2`, for which the Potency entry is “inactive”.

Regarding `COC(=O)c1ccc2c(c1)S(=O)(=O)NC2C` (configuration not stated), the Potency entry was “inactive”.

In the case of `COC(=O)C1C(=O)NCC1c1ccc(OC)cc1` (configuration not stated), the Potency result is “inactive”.

Consider `COCCNC(=O)CSc1c(C)cnc2c1c(=O)n(C)c(=O)n2C`, for which the Potency entry is “inactive”.

As for `O=C1c2cccnc2C(=O)N1Cc1cccs1`, the Potency entry was “inactive”.

For the compound `CC(=O)Nc1ccc(-c2csc(NC(=O)Nc3ccccc3)n2)cc1`, the Potency is 3.66 µM (active).

Take `COc1ccc2oc(N)nc2c1`: the Potency entry was “inactive”.

As for `CC(Sc1nnc(-c2cccs2)n1C1CC1)C(=O)NCC1CCCO1` (configuration not stated), the Potency entry is “inactive”.

As to `CCCC(=O)NC(C)C(c1cccs1)N1CCN(c2ccccc2)CC1` (configuration not stated), the Potency entry is “inactive”.

As to `Cc1ccc(S(=O)(=O)NCCC(=O)NC2CCN(Cc3ccccc3)CC2)cc1`, the Potency result was “inactive”.

As to `CNC(=O)NC(=O)C(C)N1CCN(C/C=C/c2ccccc2)CC1` (configuration not stated), the Potency entry is “inactive”.

For the compound `N#CCSc1nc2c(c(=O)n1Cc1ccccc1)C1(CCCC1)Cc1ccccc1-2`, the Potency was 16.4 µM (active).

Take `Cc1cn(C2CC(O)C(CO)O2)c(=O)n(CCCc2ccccc2)c1=O` (configuration not stated): the Potency result was “inactive”.

`CSc1nc(-c2ccc(F)cc2)nc2c1Cc1c(CO)cnc(C)c1O2`: the Potency entry was “inactive”.

For the compound `O=C1CCC(C(=O)OCC(=O)Nc2ccc(OC(F)F)cc2)=NN1`, the Potency result is “inactive”.

With `CC1(C(=O)Nc2ccc3c(c2)OCCO3)CN(S(C)(=O)=O)CC(=O)N1Cc1cccc(F)c1` (configuration not stated), the Potency result was “inactive”.

In the case of `COC(=O)c1cc(NC(=O)c2ccco2)ccc1N1CCOCC1`, the Potency entry was “inactive”.

On to `O=C(Nc1ccccc1)/C(=C/c1ccc([N+](=O)[O-])cc1)NC(=O)c1ccccc1`, for which the Potency entry was “inactive”.

For `COCCCNC(=O)CSc1nc2ccc(N3CCOCC3)cc2c(=O)n1CCc1ccccc1`, the Potency is 16.4 µM (active).

For `CCOC(=O)C(C)Sc1nc2ccccc2c(=O)n1CC1CCCCC1` (configuration not stated), the Potency is 12.6 µM (active).

In the case of `Cc1cc(C#N)c(SCC(N)=O)nc1-c1ccc(F)cc1`, the Potency entry is “inactive”.

For the compound `CCCc1cc(=O)[nH]c(SCC(=O)Nc2sc3c(c2C#N)CCCC3)n1`, the Potency entry is “inactive”.

On to `COC1[C@H](OC(N)=O)C(O)[C@H](Oc2ccc3c(O)c(NC(=O)c4ccc(O)c(CC=C(C)C)c4)c(=O)oc3c2C)OC1(C)C` (some centres not stated), for which the Potency entry is “inactive”.

With `COc1ccc(S(=O)(=O)Nc2ccc3cn[nH]c3c2)cc1[N+](=O)[O-]`, the Potency result was “inactive”.

In the case of `O=C(NC1CCCCC1)C1CC(=O)N(CCc2ccccc2)C1` (configuration not stated), the Potency entry was “inactive”.
